Drawing on PubChem BioAssay AID589 (National Center for Advancing Translational Sciences (NCATS), 2007), this text covers max dye-equivalent concentration and outcome for 53 compounds.

Among all 59,000 compounds or so, about 6,200 (11%) were called active. Another 9% or so got no clear call; they are omitted. Cut-off read from the data, not from the text of the source: active = max dye-equivalent concentration above about 10 nM; inconclusive = mostly about 1.1 nM to 9.6 nM; inactive = weaker than that. Shown is part of a subset that was picked to be rich in actives. A structure can be active in one record and inactive in another.

This experiment can be described thus: qHTS Assay for Spectroscopic Profiling in 4-MU Spectral Region. Conditions: compound autofluorescence, 340/450 nm, 4-MU equivalents; stronger effect = higher value. The text has this: NIH Molecular Libraries Screening Centers Network [MLSCN] NIH Chemical Genomics Center [NCGC] […] Occasionally, the artifactual effect may originate from the compounds own spectral or other biophysical properties which generally tend to track its assay concentration. Pre-screening/profiling the library with respect to the compounds spectral properties should help one exclude false positives early on. While the most informative fluorescent profiling data set is obtained by performing a full excitation and emission scan of each well by using a monochromator-based plate reader, such an approach is practical only on a very limited scale as scanning each well requires long time. An alternative approach, applied here, is to perform plate reader scans using selected excitation and emission wavelength pairs to generate a multidimensional relational database that correlates compound concentration and the respective relative fluorescence intensity at a given wavelength set. A standard curve of 4-methylumbelliferone (4-MU) present on each plate as six-point concentration series, was used to compute a normalized fluorescence response, termed dye-equivalent concentration, for each compound at each concentration.
NCGC Assay Protocol Summary: Buffer: 100 mM Tris buffer, pH 8.0 Dye standard plate: The wells in columns 1 through 4 of a Kalypsys polypropylene 1536-well compound plate were filled with standard solutions of fluorophore corresponding to the spectral region of interest. Solutions of 4-MU were placed in the following wells: A1, B1: 3 mM, A2, B2: 300 uM, A3, B3: 30 uM, A4, B4: zero (DMSO), C1, D1: 3 uM, C2, D2: 900 nM, C3, D3: 300 nM, C4, D4: zero (DMSO). Assay Steps: Six uL of buffer were dispensed to 1536-well Greiner black plates. Compounds and dye standards (23 nL) were transferred via Kalypsys PinTool. The plates were incubated for 15 min at room temperature, and then read on ViewLux (Perkin-Elmer) High-throughput CCD imager using 340 nm and 450 nm excitation and emission filter set. Keywords: NIH Roadmap, MLSCN, MLI, MLSMR, qHTS, NCGC, Fluorescent Profiling, 4MU, 4-MU
With `Cc1ccc2[nH]c3c(c2c1)CN(C(=O)CN1CCN(c2ccccc2)CC1)CC3`, the max dye-equivalent concentration entry is “inactive”.

On to `CC(C)CNC(=O)C1CCCN(S(=O)(=O)c2ccc(-n3cnnn3)cc2)C1` (centres undefined), for which the max dye-equivalent concentration result was “inactive”.

On to `C=C(Br)Cn1c(CCCC)nc2ccccc21`, for which the max dye-equivalent concentration entry was “inactive”.

Take `CCCCOC(=O)c1[nH]c(C)c(C(=O)OC)c1C`: the max dye-equivalent concentration is 360 nM (active).

`CCSc1nc(C)nc2c1oc1ccccc12`: the max dye-equivalent concentration entry was “inactive”.

As for `Cc1ccc2c(NC(=O)C3CC3)cccc2n1`, the max dye-equivalent concentration entry was “inactive”.

As for `Cc1ccc(/C(=C/CN2CCCC2)c2ccccn2)cc1`, the max dye-equivalent concentration result was “inactive”.

Consider `Cc1cc(C(=O)NCCCc2ccccc2)no1`, for which the max dye-equivalent concentration entry is “inactive”.

Regarding `O=C(C1CCC(C(=O)N2CCCC2)CC1)N1CCCC1` (centres undefined), the max dye-equivalent concentration entry is “inactive”.

Consider `NC(=O)COc1ccc2c3c(c(=O)oc2c1)CCCCC3`, for which the max dye-equivalent concentration is 26 nM (active).

As for `O=C(NC1CCCCC1)n1c(=O)oc2cc(S(=O)(=O)N3CCCCC3)ccc21`, the max dye-equivalent concentration result is “inactive”.

`COCCOC(=O)C1=C(C)Nc2nc(C)nn2C1c1ccccc1` (centres undefined): the max dye-equivalent concentration entry is “inactive”.

As for `CCc1ccccc1NC1c2ccccc2C(=O)N1c1cccnc1` (centres undefined), the max dye-equivalent concentration result was “inactive”.

Turning to `CCOc1ccccc1C1C(C(=O)OC)=CN(C)C=C1C(=O)OC`, the max dye-equivalent concentration is 10000 nM (active).

With `COCCNc1ccnc(-c2cccc(NS(C)(=O)=O)c2)n1`, the max dye-equivalent concentration entry is “inactive”.

For `CCc1nnc(NC(=O)c2nc3nccc(C)n3n2)s1`, the max dye-equivalent concentration result is “inactive”.

For the compound `CCCCNC(=O)c1c[nH]c2ccc(S(=O)(=O)Nc3ccc(OCC)cc3)cc2c1=O`, the max dye-equivalent concentration result is “inactive”.

On to `CCCOc1ccc(/C(O)=C2/C(=O)C(=O)N(CCN(C)C)C2c2ccc(OC)c(OC)c2)cc1` (centres undefined), for which the max dye-equivalent concentration result is “inactive”.

Consider `O=C(CC(Cc1ccccc1)C(=O)O)NCCc1ccc2c(c1)OCO2` (centres undefined), for which the max dye-equivalent concentration result is “inactive”.

For `Cc1nc(NCCN)c(C#N)c2c1COC(C)(C)C2`, the max dye-equivalent concentration was 13 nM (active).

As to `COC(=O)c1ccc(NC(=O)C(C)N2C(=O)c3ccccc3C2=O)cc1` (centres undefined), the max dye-equivalent concentration result was “inactive”.

For the compound `Oc1ccc2nc(Cc3ccccc3)[nH]c2c1`, the max dye-equivalent concentration entry is “inactive”.

In the case of `O=S(=O)(O)c1nc2ccccc2n1Cc1ccc(Cl)cc1`, the max dye-equivalent concentration result is “inactive”.

With `COc1ccc(OC)c2c(N)c(C#N)c(C(F)(F)C(F)(F)F)nc12`, the max dye-equivalent concentration is 140 nM (active).

Regarding `CC(=O)N1CCN(C(=O)Nc2cccc(C(F)(F)F)c2)CC1`, the max dye-equivalent concentration result is “inactive”.

Regarding `O=C1CN(C(=O)COC(=O)C2CC(=O)N(Cc3ccco3)C2)c2ccccc2N1` (centres undefined), the max dye-equivalent concentration result was “inactive”.

`Cc1cc(N2CCN(Cc3ccc4c(c3)OCO4)CC2)n2ncnc2n1`: the max dye-equivalent concentration entry was “inactive”.

Regarding `O=C(Nc1ccc(S(=O)(=O)N2CCCCC2)cc1)c1cnccn1`, the max dye-equivalent concentration entry is “inactive”.

As for `CCC12CN3CC(CC)(CN(C1)C31C(=O)N(C)c3ccc(C)cc31)C2=O` (centres undefined), the max dye-equivalent concentration entry was “inactive”.

With `CC(C)OC(=O)C(C#N)c1nc2ccccc2nc1N1CCN(Cc2ccc3c(c2)OCO3)CC1` (centres undefined), the max dye-equivalent concentration is 110 nM (active).

Consider `COCCCNC(=O)c1ccc(CNS(=O)(=O)c2ccc(NC(C)=O)cc2)cc1`, for which the max dye-equivalent concentration result is “inactive”.

In the case of `CCCCOc1ccc(-c2nnc(-c3ccco3)o2)cc1`, the max dye-equivalent concentration entry was “inactive”.

In the case of `COc1ccc(OCc2ccc(-c3nc4ccccc4c(=O)n3N)o2)cc1`, the max dye-equivalent concentration entry was “inactive”.

Regarding `COc1ccc(OC)c(C(=O)CSc2nnc(-c3cccs3)o2)c1`, the max dye-equivalent concentration is 150 nM (active).

`CC(C)CNS(=O)(=O)c1ccc(OCC(=O)Nc2ccc3c(c2)OCO3)c(Cl)c1`: the max dye-equivalent concentration entry was “inactive”.

For `OCCN1CCN(CC/C=C2\c3ccccc3Sc3ccc(C(F)(F)F)cc32)CC1`, the max dye-equivalent concentration entry was “inactive”.

With `CCOC(=O)c1c(C)[nH]c(C(=O)NCc2ccccc2OC)c1C`, the max dye-equivalent concentration result was “inactive”.

Consider `CCNC(=O)CN(c1ccc(C)cc1)S(=O)(=O)c1ccc(SC)cc1`, for which the max dye-equivalent concentration entry was “inactive”.

For `COc1ccc(-c2nnc(SC(C)C#N)o2)cc1` (centres undefined), the max dye-equivalent concentration entry was “inactive”.

As to `CCc1c(C)sc(NC(=O)c2ccc(Br)o2)c1C(=O)OC`, the max dye-equivalent concentration was 96 nM (active).

Consider `NC(=O)C1CCN(C(=O)c2ccc(C(F)(F)F)cc2)CC1`, for which the max dye-equivalent concentration entry is “inactive”.

For the compound `COc1cc2c(cc1OC)C(c1ccncc1)CC(=O)N2` (centres undefined), the max dye-equivalent concentration result is “inactive”.

Consider `COc1cc(OC)cc(-c2nc3nc(C)c(CCC(=O)NCc4ccco4)c(C)n3n2)c1`, for which the max dye-equivalent concentration result was “inactive”.

For the compound `COCc1nc2ccccc2n1Cc1ccccc1Br`, the max dye-equivalent concentration entry is “inactive”.

Turning to `CNCC[C@H](Oc1ccc(C(F)(F)F)cc1)c1ccccc1`, the max dye-equivalent concentration was 13 nM (active) and the outcome was inactive.

With `O=C(O)CCCc1ccccc1`, the max dye-equivalent concentration result was “inactive”.

Consider `c1ccc(CCN2CCN=C2Cc2ccccc2)cc1`, for which the max dye-equivalent concentration entry is “inactive”.

Regarding `O=C(Nc1ccc(F)cc1)c1cccnc1N1CCOCC1`, the max dye-equivalent concentration entry is “inactive”.

`O=C(Nc1c2c(nn1-c1ccc(F)cc1)CS(=O)C2)C12CC3CC(CC(C3)C1)C2` (centres undefined): the max dye-equivalent concentration result is “inactive”.

Turning to `CCC(CC)C(=O)Nc1cccc(C(=O)N2CCCC2)c1`, the max dye-equivalent concentration result was “inactive”.

As to `CC(C)C(=O)N1CCN(c2nc(-c3ccccc3)c3c(c2C#N)CC(C)(C)OC3)CC1`, the max dye-equivalent concentration is 190 nM (active).

Regarding `COc1ccc(-c2n[nH]c(C)c2-c2ccc(OC)c(OC)c2)c(O)c1`, the max dye-equivalent concentration result was “inactive”.

Take `COC(=O)N1CCC[C@@]2(CCN(C(=O)NC(C)C)C2)C1`: the max dye-equivalent concentration result was “inactive”.
